The campaign covered roughly 52,000 compounds. About 4,300 (8.3%) were called active. Shown is part of a subset that was picked to be rich in actives. Unmarked numbers belong to inactive results. Rule as the data show it: active = survival mostly below about 52% (no sharp cut-off); inactive = mostly above about 56%.

This test deals with DeltatarO mutant. Put plainly: growth inhibition of S. aureus wild type versus tarO mutant, primary screen, teichoic acid synthesis inhibitors, RN4220, OD600 (AID 463173). The following applies: OD600, 18 h, hits give low values, screened at 18.75 µg/mL (by protocol).
Turning to `Cc1cc(Nc2cccc(Cl)c2)nc2ccc(NC(=O)Cc3cccc(C(F)(F)F)c3)cc12`, the survival was 64%. To `Cc1cccc(N2C(=O)C(CC(=O)Nc3ccc(F)cc3)N(C3CCCC3)C2=O)c1` (stereo unspecified) belongs 130%; to `CCc1ccc(NC(=O)c2cccc(N3CCCS3(=O)=O)c2)cc1`, 81%; to `COc1cccc(CSc2nnc(-c3ccc(F)cc3)o2)c1`, 90%. To `CCC(CO)NC(=O)C(=O)Nc1c2c(nn1-c1ccc(F)cc1)CSC2` (stereo unspecified) belongs 80%; to `Cc1ccc2c(=O)cc(C(=O)Nc3ccc(S(=O)(=O)N4CCCCC4)cc3)oc2c1C`, 90%. Next, `O=S(=O)(c1cccc(Cl)c1)c1nnn2c1nc(NC1CCCCCC1)c1sccc12`: 106%; `COc1ccc(OC)c(-c2cc(C(=O)Nc3c(C)nn(Cc4ccc(C)cc4)c3C)no2)c1`: 34% (active). Consider `CCOc1ccc(C(=O)Nc2nc(-c3ccc(Br)cc3)ns2)cc1`, for which the survival was 76%. Next, `COC(=O)c1ccc(Cn2c(SCc3ccccc3)nc3ccncc32)cc1`: 45% (active); `CCCCn1c(=NC(=O)C(C)(C)Oc2ccc(Cl)cc2)c(C(=O)OCC)cc2c(=O)n3ccccc3nc21`: 60%; `Cc1ccccc1OCCn1cc(C(=O)C2CCCCC2)c2ccccc21`: 144%. To `CCOc1ccc(NC(=O)CSc2nc3c(oc4ccccc43)c(=O)n2CCOC)cc1` belongs 74%. Next, `CCc1ccc(OC(=O)c2sc3ncn(Cc4cccc(F)c4)c(=O)c3c2C)cc1`: 115%; `COc1ccc2[nH]c(=O)c(CN(CCO)S(=O)(=O)c3ccc(Cl)c(C(F)(F)F)c3)cc2c1`: 98%. For the molecule `Cc1ccc(Nc2cc(C(=O)NC3CCCC3)c3ccccc3n2)c(C)c1`, the survival was 77%. On to `Cc1cccc(C2NC(=O)c3c(sc4c3CCN(C)C4)N2)c1O` (stereo unspecified), for which the survival is 125%. In the case of `O=C(COc1ccccc1)N(Cc1cccnc1)c1nc2c(F)cc(F)cc2s1`, the survival was 84%. Next, `Cc1ccc(OCc2nc(C#N)c(NCCc3ccccc3)o2)cc1`: 35% (active); `COc1ccc(NC(=O)C(=O)NCC(c2cccnc2)N2CCc3ccccc32)cc1OC` (stereo unspecified): 61%.

For `Cc1ccc(-n2cc(C(=O)OCc3ccc(Cl)cc3)c3ccccc3c2=O)cc1`, the survival was 67%. To `COc1ccc(/C=C2\SC(=S)N(CCC(=O)NCCO)C2=O)cc1` belongs 104%; to `Cc1ccc(-c2csc(NC3OC(=O)c4c#cccc43)n2)cc1` (stereo unspecified), 94%. Regarding `COc1ccc(Nc2nnc(-c3ccc(C)c(S(N)(=O)=O)c3)c3ccccc23)cc1`, the survival was 70%. On to `Cc1ccc(CNS(=O)(=O)c2ccc(F)c(C(=O)Nc3ccc(C)c(F)c3)c2)cc1`, for which the survival is 46% (active).

Turning to `O=C(Cc1csc2ccccc12)NCc1cccc(Br)c1`, the survival was 84%.

As for `Cc1ccc(Nc2cc(C)nc3nc(Cc4ccc(Cl)cc4)nn23)cc1`, the survival was 52%. Next, `CCOc1ccc(-c2nnc(SCC(=O)Nc3cccc(OC)c3)nc2-c2ccc(OCC)cc2)cc1`: 0% (active); `COc1ccc(NC(=O)c2ccco2)cc1NC(=O)c1ccc(C)c(C)c1`: 49% (active); `CCn1c(=O)cc(OCC(=O)N(C)c2cc(Cl)ccc2C)c2ccccc21`: 55% (active).

As for `Cc1cc(-n2c(C)nc3ccccc3c2=O)ccc1NC(=O)c1ccc(C)c([N+](=O)[O-])c1`, the survival is 37% (active). In the case of `C=CCn1c(C(NC(=O)c2ccc(Cl)cc2Cl)C(C)C)n[nH]c1=S` (stereo unspecified), the survival is 81%. To `CC(=O)Nc1ccc(-n2c(CCC(=O)O)ccc2-c2ccc(C)cc2)cc1` belongs 56%; to `CCOc1ccc(CCNC(=O)C2CC(=O)N(CCc3ccc(OC)c(OC)c3)C2)cc1OCC` (stereo unspecified), 91%.

For the molecule `COC(=O)Cn1c(C(O)c2ccccc2)nc2ccccc21` (stereo unspecified), the survival was 71%.

As to `Cc1cc(C)cc(NC(=O)c2cc(CN3CCCC3)on2)c1`, the survival is 88%. Next, `CNC(=S)N(Cc1ccco1)Cc1cc2ccc(C)cc2[nH]c1=O`: 99%. Next, `O=C(CN1C(=O)CCSc2ccccc21)Nc1ccccc1F`: 85%. Next, `CCn1c(=O)cc(OCC(=O)Nc2cc(OC)c(OC)c(OC)c2)c2ccccc21`: 47%. `COc1ccccc1-c1nc(CNC(=O)Nc2ccccc2)c(C)o1`: the survival was 98%. To `CCCNC(=O)C1CCC(Cn2c(=O)c3sccc3n(CC(=O)N3CCC(C)CC3)c2=O)CC1` (stereo unspecified) belongs 73%; to `CNS(=O)(=O)c1cn(CC(=O)Nc2ccc(OC)c(Cl)c2)cc1S(=O)(=O)NC`, 74%; to `COc1cccc(-c2ncnn2-c2sc3c(c2C#N)CCCCC3)c1OC`, 86%.

`CCN1C(=O)c2ccccc2Sc2ccc(NC(=O)c3ccc(C#N)cc3)cc21`: the survival was 102%. To `Cc1cc(C)cc(NC(=O)CCc2c(C)nc3c4cccnc4nn3c2C)c1` belongs 99%.

Consider `Cc1cccc(C)c1NC(=O)CCC(=O)O`, for which the survival is 76%. On to `Cc1ccc(C(C(=O)NC2CCCCC2)N(C(=O)C2COc3ccccc3O2)c2ccc3c(c2)OCO3)o1` (stereo unspecified), for which the survival is 77%. Regarding `Cc1c(C(=O)N2CCCC2)oc2c1-c1nn(CC(=O)NC(C)c3ccccc3)cc1CC2` (stereo unspecified), the survival is 72%. To `Cc1cc(C)nc(NC(N)=NC(C)c2ccccc2)n1` (stereo unspecified) belongs 20% (active). To `O=C(Nc1ccccc1C(F)(F)F)c1ccncc1` belongs 91%; to `CN1CC(=O)Nc2cc(C(=O)O)ccc21`, 87%; to `CCC(C)Cn1c(/C=C/c2ccccc2)nc2ccccc21` (stereo unspecified), -1% (active). Next, `CCCC1=Nc2cc(C(=O)N3CCC(C)CC3)ccc2Sc2ccc(C)cc21`: 97%; `Cc1ccc(NC(=O)CCn2cnc3onc(-c4ccc(F)cc4)c3c2=O)c(Br)c1`: 102%; `O=C(O)c1ccc(CN2CCCCC2)cc1`: 79%.

Take `CCCCCOc1ccc(Cn2c(=O)oc3ccccc32)cc1`: the survival was 124%. With `Cc1ccccc1CN1C(=O)C(O)(c2c[nH]c3ccccc23)c2cc(Cl)ccc21` (stereo unspecified), the survival was -2% (active). To `CCN(CC)c1ccc(C(=O)NCc2ccc3c(c2)CCN3C(=O)c2ccc(F)cc2)cc1` belongs 84%; to `CCn1c(C(=O)NCc2ccc(OC)cc2)cc2sc(Cl)cc21`, 41% (active). Next, `COc1ccc(-c2nc(S(=O)(=O)c3ccc(Cl)cc3)c(N3CCCCCC3)o2)cc1`: 76%. Next, `Cc1nn2c(C)c(C(=O)N3CCN(c4ccccc4F)CC3)cnc2c1-c1ccc(F)cc1`: 88%.

The values above are taken from PubChem BioAssay AID463173 (ICCB-Longwood Screening Facility, Harvard Medical School, 2010).
